Laboratory results: PubChem BioAssay

How the values were obtained:
[1] = tested on: Botulinum neurotoxin type F light chain protease (Clostridium botulinum); assay: Clostridium botulinum type F light chain protease inhibitors, microsphere substrate cleavage, validation (AID 588459); conditions: multiplex microsphere protease substrate cleavage assay, flow cytometry; at 10 µM; hits give high values
[2] = target: Botulinum neurotoxin type A (Clostridium botulinum) (UniProt P0DPI0); assay: BoNT/A light chain protease inhibitors, biochemical, multiplex microsphere flow cytometry, validation set (AID 588460); conditions: at 10 µM, hits give high values
Sequence of Botulinum neurotoxin type A (Clostridium botulinum) (P0DPI0 whole entry, looked up): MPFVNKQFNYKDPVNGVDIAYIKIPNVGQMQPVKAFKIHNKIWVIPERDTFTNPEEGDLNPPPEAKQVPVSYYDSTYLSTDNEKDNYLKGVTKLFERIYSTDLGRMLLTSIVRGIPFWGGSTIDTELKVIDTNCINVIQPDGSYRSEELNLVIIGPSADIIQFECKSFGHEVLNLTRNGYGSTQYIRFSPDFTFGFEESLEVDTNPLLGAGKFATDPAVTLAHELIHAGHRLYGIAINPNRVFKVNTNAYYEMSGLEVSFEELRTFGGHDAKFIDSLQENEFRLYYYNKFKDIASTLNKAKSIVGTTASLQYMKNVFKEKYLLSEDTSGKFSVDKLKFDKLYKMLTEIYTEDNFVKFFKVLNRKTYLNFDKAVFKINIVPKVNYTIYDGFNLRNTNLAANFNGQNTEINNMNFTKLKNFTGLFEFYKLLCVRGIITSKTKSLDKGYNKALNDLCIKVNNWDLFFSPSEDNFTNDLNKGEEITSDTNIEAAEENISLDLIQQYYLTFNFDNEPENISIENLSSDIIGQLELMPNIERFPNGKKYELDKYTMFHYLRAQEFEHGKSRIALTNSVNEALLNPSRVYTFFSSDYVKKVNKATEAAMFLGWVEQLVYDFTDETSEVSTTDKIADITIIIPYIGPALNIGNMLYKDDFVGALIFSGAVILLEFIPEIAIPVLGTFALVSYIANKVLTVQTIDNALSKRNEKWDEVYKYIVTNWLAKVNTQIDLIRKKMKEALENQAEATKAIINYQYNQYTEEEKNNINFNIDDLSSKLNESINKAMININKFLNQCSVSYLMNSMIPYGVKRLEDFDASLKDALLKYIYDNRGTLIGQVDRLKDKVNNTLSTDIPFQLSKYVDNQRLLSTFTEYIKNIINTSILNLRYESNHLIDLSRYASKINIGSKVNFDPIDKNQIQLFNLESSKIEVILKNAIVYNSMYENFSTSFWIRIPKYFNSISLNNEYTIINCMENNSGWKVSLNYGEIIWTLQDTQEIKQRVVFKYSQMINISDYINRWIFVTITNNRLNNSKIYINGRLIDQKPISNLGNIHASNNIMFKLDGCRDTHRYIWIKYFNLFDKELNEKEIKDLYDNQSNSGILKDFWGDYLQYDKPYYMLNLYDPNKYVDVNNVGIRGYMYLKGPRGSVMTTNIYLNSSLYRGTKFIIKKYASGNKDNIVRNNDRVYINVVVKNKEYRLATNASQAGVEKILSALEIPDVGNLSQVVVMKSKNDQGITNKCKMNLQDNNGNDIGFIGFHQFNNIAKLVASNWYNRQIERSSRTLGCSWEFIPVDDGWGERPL

[3] = target: Lethal factor (Bacillus anthracis) (UniProt P15917); assay: Bacillus anthracis lethal factor inhibition, microsphere flow cytometry protease assay, validation at 10 µM (AID 588461); conditions: multiplex microsphere protease cleavage assay, hits give high values
Sequence of Lethal factor (Bacillus anthracis) (P15917 whole entry, looked up): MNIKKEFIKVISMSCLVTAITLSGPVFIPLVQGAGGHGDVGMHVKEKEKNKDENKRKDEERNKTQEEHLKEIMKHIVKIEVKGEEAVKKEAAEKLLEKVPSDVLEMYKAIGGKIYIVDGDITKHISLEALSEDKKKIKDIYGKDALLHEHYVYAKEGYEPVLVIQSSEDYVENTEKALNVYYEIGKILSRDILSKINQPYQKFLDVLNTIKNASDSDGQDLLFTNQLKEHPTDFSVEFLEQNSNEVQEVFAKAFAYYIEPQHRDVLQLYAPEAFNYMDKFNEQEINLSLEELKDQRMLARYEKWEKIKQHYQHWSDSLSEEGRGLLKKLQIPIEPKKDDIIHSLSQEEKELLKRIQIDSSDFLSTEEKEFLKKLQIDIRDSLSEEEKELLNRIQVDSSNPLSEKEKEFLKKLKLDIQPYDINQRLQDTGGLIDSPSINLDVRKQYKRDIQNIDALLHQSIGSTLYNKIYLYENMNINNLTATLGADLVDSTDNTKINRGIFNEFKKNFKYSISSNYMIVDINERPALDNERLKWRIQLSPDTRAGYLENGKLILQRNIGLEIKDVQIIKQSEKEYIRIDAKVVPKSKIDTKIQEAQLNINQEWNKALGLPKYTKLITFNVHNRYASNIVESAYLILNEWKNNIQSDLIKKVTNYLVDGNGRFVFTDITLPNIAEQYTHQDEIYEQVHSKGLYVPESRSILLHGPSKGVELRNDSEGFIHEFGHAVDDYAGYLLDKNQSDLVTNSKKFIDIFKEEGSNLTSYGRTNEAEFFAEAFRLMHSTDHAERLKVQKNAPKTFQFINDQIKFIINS

Measured: inhibition

CCOc1cc(C)cc2oc(=O)cc(-c3ccccc3)c12
inactive: [1] -2.2% | [2] -0.6% | [3] -4.4%

COc1ccc(CN(CCN(C)C)c2ccccn2)cc1
inactive: [1] 0.8% | [2] 1.3% | [3] -14.9%

O=Cc1ccccc1Oc1ccccc1
inactive: [1] 0.2% | [2] -2.2% | [3] -0.3%

C[C@]12CC[C@@H]3c4ccc(O)cc4CC[C@H]3[C@@H]1CC[C@@H]2O
inactive: [1] 3.3% | [2] 1.1% | [3] -1.3%

COCc1cc(=O)[nH]c(/N=C(\N)Nc2ccc(Oc3ccccc3)cc2)n1
inactive: [1] 3.4% | [2] 0.1% | [3] 5.6%

COC(=O)c1ccc(NC(=O)c2ccccc2SC)cc1
inactive: [1] -4.7% | [2] -0.2% | [3] -5.4%

CCOCc1cc(C)[nH]c(=O)c1C#N
inactive: [1] -0.2% | [2] 2.8% | [3] 2%

CCCN(CCC)C(=O)C(CCC(=O)O)NC(=O)c1ccccc1 (stereo not drawn)
inactive: [1] 0.5% | [2] -0.3% | [3] 8.6%

Cc1ncc([N+](=O)[O-])n1CCO
inactive: [1] 3% | [2] -0.4% | [3] -4.2%

C[N+]12CCCCC1C(COC(=O)c1ccc3c(c1)OCO3)CCC2 (stereo not drawn)
inactive: [1] 2.1% | [2] 0.2% | [3] -0.7%

S=C(NCCOCCOCCNC(=S)Nc1ccccc1)Nc1ccccc1
inactive: [1] 1.9% | [2] 2% | [3] -3.8%

COCCOC(=O)C1=C(N)OC2=C(C(=O)CCC2)C1c1cccnc1 (stereo not drawn)
inactive: [1] -3.2% | [2] 0% | [3] -0.9%

COc1ccccc1N1CCN(CC(O)COc2cccc3ccccc23)CC1 (stereo not drawn)
inactive: [1] -2% | [2] -2.3% | [3] -6.6%

COc1cc(OC)c(-c2nc3cnccc3n2C)cc1OC
inactive: [1] -2.3% | [2] -1.9% | [3] -1.6%

CC1(C)CC(NCc2ccccc2)CCO1 (stereo not drawn)
inactive: [1] 9.4% | [2] 5.6% | [3] 1.1%

O=C(CC(C(=O)O)c1c[nH]c2ccccc12)c1ccccc1 (stereo not drawn)
inactive: [1] 0.3% | [2] 2% | [3] 6.4%

CCN(CC)CCNc1ccc(CO)c2sc3ccccc3c(=O)c12
inactive: [1] 0.5% | [2] -0.5% | [3] -7%

CCN(CCCCCN(C)C)Cc1cc2ccccc2o1
inactive: [1] 4.7% | [2] -1.1% | [3] 8.8%

CC(C)(C)C(=O)NCCCNc1ccc([N+](=O)[O-])cc1
inactive: [1] -0.6% | [2] -0.3% | [3] 3.3%

NNC(=O)c1cc(O)c(O)c(O)c1
inactive: [1] -3.2% | [2] -1% | [3] -2.8%

NNC(=O)c1ccncc1
inactive: [1] 1.1% | [2] -0.2% | [3] 5.3%

CCOC(=O)c1cccc(P(C)(C)=O)c1
inactive: [1] -1.1% | [2] -0.5% | [3] -5%

CCN1C(=O)C(CC(=O)Nc2ccc(F)cc2)N(Cc2ccco2)C1=S (stereo not drawn)
inactive: [1] -2.9% | [2] -2.8% | [3] -7.4%

O=C(O)c1ccc(OCCn2ccnc2)cc1
inactive: [1] 2.9% | [2] -0.2% | [3] -0.6%

O=C(NCCO)c1ccc2[nH]c3ccccc3c2c1
inactive: [1] 0.6% | [2] 0.1% | [3] 5.3%

O=C(NCC1CCCO1)c1ccc(OC2CCN(C(=O)C3CC3)CC2)cc1 (stereo not drawn)
inactive: [1] 0.8% | [2] 0.5% | [3] -2.8%

Cc1nonc1CN(C)C(=O)c1ccc(OC2CCN(C(=O)c3cccnc3)CC2)cc1
inactive: [1] 3.6% | [2] 1.2% | [3] 10.7%

COc1cc2c(cc1O)CCN(C(=O)c1ccco1)C2C (stereo not drawn)
inactive: [1] 4.3% | [2] 1% | [3] 2.3%

CC(C(=O)O)c1ccc(-c2ccccc2)c(F)c1 (stereo not drawn)
inactive: [1] 5.7% | [2] 0.5% | [3] 5.7%

Cc1c(Cc2ccccc2)c(=O)oc2c(CN(C)C)c(O)c(Cl)cc12
inactive: [1] 0% | [2] -0.6% | [3] -7.6%

CC(C)Cc1ccc(C(C)C(=O)Nc2ccc(O)cc2)cc1 (stereo not drawn)
inactive: [1] -3.6% | [2] -1.3% | [3] -6.8%
